Measurements taken from PubChem BioAssay (NCATS).
Inconclusive results are not listed. Entries that show only a call come without a potency. Active and inactive are the calls of the source. Calls come from the whole dose curve; as a rule, active = well fitted inhibition curve with a large enough effect; inconclusive = small, poorly fitted or top-dose-only effect; inactive = flat fitted curve, though single readings scatter.

Assay: P-glycoprotein substrates identified in KB-8-5-11 adenocarcinoma cell line, qHTS therapeutic library screen (AID 1346987); note: nearly all actives have a fitted effect of over 65% in size
Conditions: KB-8-5-11 (P-gp overexpressing) viability, CellTiter-Glo, 72 h; series mostly up to 44.5 µM
Method in brief: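 Compounds are pinned in dose-response onto KB-8-5-11 cells (500 cells/well, colchicine-free medium) and left 72 h at 37 degree C. CellTiter-Glo luminescence then yields AC50 values.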
Potency is the fitted concentration of half-maximal effect.

Row | SMILES | Potency
1 | Cc1ccc(-c2cn3c4c(sc3n2)CCCC4)cc1 | inactive
2 | CC(C)(C)c1ccc(C(=O)Nc2cn3cc(-n4ccnc4)ccc3n2)cc1 | inactive
3 | COc1cc(NC(=O)c2cc(C3CC3)on2)c(OC)cc1Cl | inactive
4 | C=C(C(=O)OC[C@H]1O[C@@H](OC(=O)/C=C/c2ccccc2)[C@H](O)[C@@H](O)[C@@H]1O)C(O)CO (stereo partly specified) | inactive
5 | O=C1O[C@@H]2[C@@H](O)[C@H](O)O[C@@H]2[C@H]1O | inactive
6 | C/C=C/C1=CC2=C(CO1)C(=O)C(C)(OC(=O)c1c(C)cc(O)cc1OC)C(O)C2 (stereo unspecified) | inactive
7 | C/C=C(\C)C(=O)OC1C=C(C)CC(OC(=O)c2ccc(O)cc2)C2C1(C)CCC2(O)C(C)C (stereo unspecified) | inactive
8 | COc1ccc(CNc2nc(N(CCO)CCO)nc3c2ncn3C(C)C)cc1 | 5.8 µM (active)
9 | COc1ccc(C2(CNC(=O)c3ccc(NC(=O)c4ccco4)cc3)CCOCC2)cc1 | inactive
10 | CCC(CN)CC(C)CCNCC(O)CNCC(C)CC(CC)CN (stereo unspecified) | inactive
11 | C=CS(=O)(=O)NC1CCN(C(=O)CNc2cc(I)c(Cl)cc2OC)CC1 | 14.6 µM (active)
